PLK1 PBD inh – inhibitors of human PLK1 polo-box domain binding | P53350 | Plk1 PBD binding of FITC phosphopeptide, fluorescence polarization | Potency, µM, for the others: max response, negative = inhibition, most hits filed as inhibitors | hit rate 2.8% among 360,000 | AID 720504; also: series mostly up to about 57 µM; % is scaled to controls: 0 for no effect and ±100 for the full control effect; nearly all actives have a fitted effect of over 65% in size
VDR inh – vitamin D3 receptor (human) inhibition | P11473 | VDR-SRC2-3 peptide fluorescence polarization, 2 h | Potency, µM, for the others: max response, negative = inhibition, usual class: inhibitors | hit rate 0.93% among 400,000 | AID 504847; also: % is scaled to controls: 0 for no effect and ±100 for the full control effect
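Two reagent solutions held at 4 deg C in the dark were dispensed, compounds pinned at 23 nl, and the mixture incubated 2 h at room temperature. Read-out: fluorescence polarization of VDR–SRC2-3 peptide binding.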
BAZ2B inh – inhibitors of human BAZ2B bromodomain; Q9UIF8; Potency, µM (series often up to 114 µM), inactives show at the highest dose activity change, negative = inhibition, hits mostly inhibitors; AID 504333; hit rate 4.4% among 360,000; AlphaScreen BAZ2B-H3K14Ac peptide displacement; also: % is scaled to controls: 0 for no effect and ±100 for the full control effect; nearly all actives have a fitted effect of over 60% in size
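Protein-peptide AlphaScreen: BAZ2B 50 nM, b-H3K14Ac 50 nM, 1x PBS pH 7.4 + 0.01% Tween-20. Preincubation 30 min RT; cpd 30 min RT (top 110 uM); beads 20 min RT, light-protected.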
JMJD2A Tudor inh – inhibitors of human JMJD2A Tudor domain; AlphaScreen JMJD2A-Tudor / H3K4me3 peptide binding; Potency, µM (doses to about 114 µM), without a hit: at the top dose activity change, negative = inhibition, hits mostly inhibitors; hit rate 4.4% among 390,000; also: % is scaled to controls: 0 for no effect and ±100 for the full control effect; nearly all actives have a fitted effect of over 50% in size
HP1b chromo inh – HP1-beta chromodomain-methylated histone interaction inhibition; AlphaScreen HP1-beta / biotin-H3K9me3 peptide binding; Potency, µM (top dose mostly 114 µM), without a hit: at the top dose activity change, negative = inhibition, usual class: inhibitors; hit rate 0.56% among 390,000; AID 540317; also: nearly all actives have a fitted effect of over 70% in size
Target sequence (P83916 whole entry, looked up): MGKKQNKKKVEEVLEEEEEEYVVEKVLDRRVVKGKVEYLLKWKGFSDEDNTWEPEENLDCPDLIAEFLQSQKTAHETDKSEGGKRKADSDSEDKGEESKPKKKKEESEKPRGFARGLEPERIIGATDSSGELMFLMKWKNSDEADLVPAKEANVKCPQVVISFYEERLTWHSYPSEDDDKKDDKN
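HP1-beta protein (50 nM final) preincubated 30 min at room temperature with biotinylated H3(1-18)K9me3 peptide (50 nM) in PBS pH 7.4, 0.01% Tween-20, then compound added for 30 min. AlphaScreen streptavidin donor/nickel chelate acceptor beads (10 ug/mL final), 30 min dark, luminescence read.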
G9a block – blocks human histone lysine methyltransferase G9a. Q96KQ7. G9a H3K9 monomethylation, AlphaScreen, 2 h. Potency, µM (top dose mostly 102 µM), for the others: at the top dose activity, negative = inhibition, usual class: inhibitors. hit rate 8.8% among 350,000. AID 504332; also: % is scaled to controls: 0 for no effect and ±100 for the full control effect; nearly all actives have a fitted effect of over 75% in size
Target sequence (Q96KQ7 913-1193 limits assumed): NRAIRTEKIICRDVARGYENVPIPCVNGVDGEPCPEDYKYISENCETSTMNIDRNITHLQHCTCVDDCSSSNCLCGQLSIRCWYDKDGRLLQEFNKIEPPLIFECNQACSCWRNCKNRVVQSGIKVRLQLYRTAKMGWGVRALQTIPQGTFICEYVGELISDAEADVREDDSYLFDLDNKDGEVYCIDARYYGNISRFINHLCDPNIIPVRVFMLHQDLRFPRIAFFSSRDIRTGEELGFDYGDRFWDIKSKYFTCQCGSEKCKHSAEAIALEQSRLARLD
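Compounds were preincubated with 20 nM G9a for 15 min, after which biotinylated H3K9 peptide (500 nM) and SAM (20 uM) started a 2 h room-temperature reaction. Monomethylated product was quantified by antibody-based AlphaScreen chemiluminescence.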
Starred values were filed as active, the others as inactive; ? = inconclusive; . = not tested or not shown; ! = a repeat was not active; [ ] = dose if it differs, or a comment. The list is not random: actives were taken first. Their share in the collection is about 11%. Calls follow the shape of the dose curve; as a rule, active = well fitted curve in the direction sought with a large enough effect; inconclusive = small, poorly fitted or top-dose-only effect, or another doubt; inactive = no such curve, though single readings can be large; an effect the other way counts as inactive or inconclusive. Potency is read from the fitted curve at half-maximal effect.

SMILES	PLK1 PBD inh	VDR inh	BAZ2B inh	JMJD2A Tudor inh	HP1b chromo inh	G9a block
Cc1ccccc1N=Nc1c(O)n(C)c2ccccc12	?	-22%	-14%	-33%	26%	7.9µM*
CCOc1ccc(-n2c(=O)c3c(C)c(C)sc3n(CC(=O)N3CCC(C)CC3)c2=O)cc1	.	15%	1%	1%	43%	-3%[59 µM]
COC(=O)Cc1ccc(OC(=O)CCS(=O)(=O)c2ccc(C)cc2)cc1	-14%	-17%	9%	-6%	34%	?
COc1ccc(C2=CSC3=NCCN23)cc1F	-25%	2%	-10%	-12%	6%	28µM*
Fc1cccc(CNc2ncnc3ccc(-c4ccoc4)cc23)c1	.	.	8%	.	.	11%[12.7 µM]
O=C(CNCCc1ccccc1)N1CCc2ccccc2C1	-6%	-17%	50µM*	3.2µM*	?	22µM*
CC(=O)Nc1ccc(SCC(c2ccccc2)N2CCN(CC(C)C)CCC2=O)cc1 (stereo unspecified)	.	?	.	-28%	13%	.
CCN(CC)c1ncc(C#N)c(N)n1	-3%	67%	-9%	-8%	19%	-23%
COC(=O)NC(NC(=S)Nc1ccc([N+](=O)[O-])cc1)C(Cl)(Cl)Cl (stereo unspecified)	-13%	-4%	-13%	?	-10%	10µM*
Cc1ccc([C@@H]2C[C@H]3[C@@H](CN2S(=O)(=O)c2ccc(Cl)cc2)C(=O)C[C@@H](c2ccccc2)N3S(=O)(=O)c2ccc(C)cc2)cc1	-10%	.	.	.	.	.
Clc1ccc(CNCCC2=CCCCC2)cc1	-9%	-2%	10%	1%	3%	-2%[59 µM]
C=CCNCCCOc1ccc(C(C)(C)c2ccccc2)cc1	-7%	-5%	40µM*	1.6µM*	?	10µM*
CCOC(=O)CSc1nnc(CNc2cccc(Cl)c2)n1C	-14%	14%	5%	?	49%	-1%[59 µM]
Cc1cc(C(=O)NN=C2CCCCCC2)c(C)o1	-15%	-6%	-22%	-27%	49%	23%[12.7 µM]
Cc1ccc(/C=N/n2c(-c3cccnc3)n[nH]c2=S)s1	-6%	9%	-7%	4.5µM*	-9%	0.79µM*
C#CCOCCOCCOCCNc1nc(N2CCN(C(=O)CCCCCCCCCCNC(=O)[C@H](CO)n3cc(CCCSC)nn3)CC2)nc(N2CCN(C(=O)CCCCCCCCCCNC(=O)[C@H](CCCN=C(N)N)n3cc(C[C@@H](C)CC)nn3)CC2)n1	21%	78%	?	79µM*	-31%	9%[2.33 µM]
Cc1ccc(S(=O)(=O)Nc2c(O)ccc3ccccc23)cc1	6.7µM*	32µM*	.	?	?	.
O=C(N/C(=C\c1ccccc1)C(=O)N1CCCCCC1)c1ccccc1	30µM*	-27%	-3%	?	?	2%
O=C(O)c1cccc(-n2cccc2/C=C/[N+](=O)[O-])c1	6.7µM*	?	32µM*	22µM*	20µM*	10µM*
Cc1c(Br)cc(C(=O)NCc2ccco2)c(C)c1C	-22%	8%	56µM*	-35%	8%	?
CCN(CC)c1ccc(NC(=O)CCS(=O)(=O)c2ccc(Br)cc2)c(C)c1	27µM*	7%	11µM*	11µM*	13µM*	10µM*
O=C(COc1ccc(Cl)cc1Br)NC(=O)NC1CCCC1	-9%	10%	22%	20%	91%	8%[0.501 µM]
CCC(C)C(=O)Nc1nnc(CCc2ccccc2)s1 (stereo unspecified)	24µM*	?	33%	71µM*	4%	.
c1cc(NC2CC2)nc(-c2ccoc2)n1	.	?	.	.	.	0%[0.501 µM]
COc1ccc(NC(=O)C2=C(C)Nc3ncnn3C2c2ccccn2)cc1 (stereo unspecified)	.	-3%	?	89µM*	-1%[57 µM]	?
SMILES	PLK1 PBD inh	VDR inh	BAZ2B inh	JMJD2A Tudor inh	HP1b chromo inh	G9a block
O=c1ccsn1Cc1ccccc1	3µM*	?	56µM*	40µM*	?	?
COc1ccc(NS(=O)(=O)c2cccc(-c3n[nH]c(=S)n3Cc3ccccc3)c2)cc1	-15%	-12%	?	-32%	4%	7.1µM*
Cn1c(CS/C(N)=N/N=C/c2ccccc2)c(Br)c(=O)n1-c1ccccc1	24µM*	50µM*	?	50µM*	-6%	35µM*
Cc1ccc(S(=O)(=O)N2CCN(C(=O)COC(=O)COc3ccc(Cl)cc3C)CC2)c(C)c1	-9%	-18%	.	-14%	18%	.
CCCOc1ccc(N2C(=O)C3C(C(C)C)NC4(C(=O)c5ccccc5C4=O)C3C2=O)cc1 (stereo unspecified)	-3%	4%	-5%	-18%	16%	?
C=C1CCN(C(C(=O)O)C(C)C)S(=O)(=O)c2ccccc21 (stereo unspecified)	.	-13%	.	-15%	9%	.
O=c1c(-c2cc(F)cc(F)c2)nc2cncnc2n1-c1ccccc1	.	-2%	.	.	.	7%[0.501 µM]
CCC(=O)Nc1ccc(C(=O)NNC(=O)COc2cccc(C)c2)cc1	2%	-10%	-6%	-9%	37%	-10%[59 µM]
COCC(=O)Nc1ccc2c(c1)[C@@H]1C[C@H](CC(=O)OC)O[C@H](CO)[C@@H]1O2	-5%	.	.	.	.	.
O=C(CCS(=O)(=O)c1cc2c(cc1Cl)NC(=O)CO2)NCCc1ccc(Cl)cc1	.	-2%	27%	2%	130%	1%[59 µM]
CC(=O)Nc1ccc(S(=O)(=O)Nc2cccc(-c3cn4c(n3)SCC4)c2)cc1	-20%	2%	.	-30%	23%	?
CCCN(CC(=O)Nc1ccc(F)c(F)c1F)C(=O)C1=COCCO1	-3%	2%	-10%	3%	38%	56µM*
Cc1ccc(NCC(=O)N/N=C/c2cc(O)ccc2[N+](=O)[O-])cc1	-6%	1%	?	-17%	13%	50µM*
COc1ccc(-c2nc(=S)c3c([nH]2)Oc2ccc(C)cc2C3)cc1O	-9%	14%	22%	-8%	12%	63%[59 µM]
O=C(O)/C=C/c1cnc[nH]1	-10%	-1%	7%	-13%	36%	13µM*!
COc1ccc(CN2CC[C@H]3C=CC[C@@H](C(=O)NCCc4ccccc4)[C@H]3C2=O)cc1OC	-12%	1%	.	-4%	20%	.

Assay outcomes (PubChem BioAssay)
